Source: PubChem BioAssay
Values joined by “and” are separate entries in the source; they are usually repeats but may differ in a detail not shown here. Equal entries are not always repeated.

What follows are molecules tested against Follistatin (Homo sapiens) (UniProt P19883) (assay: FST protein binding to printed compounds – biochemical, small-molecule microarray, 635/667 nm fluorescence, primary screen (AID 1132)). Conditions: 635 nm fluorescence, higher = more signal.
Chain of Follistatin (Homo sapiens) (P19883 whole entry, looked up): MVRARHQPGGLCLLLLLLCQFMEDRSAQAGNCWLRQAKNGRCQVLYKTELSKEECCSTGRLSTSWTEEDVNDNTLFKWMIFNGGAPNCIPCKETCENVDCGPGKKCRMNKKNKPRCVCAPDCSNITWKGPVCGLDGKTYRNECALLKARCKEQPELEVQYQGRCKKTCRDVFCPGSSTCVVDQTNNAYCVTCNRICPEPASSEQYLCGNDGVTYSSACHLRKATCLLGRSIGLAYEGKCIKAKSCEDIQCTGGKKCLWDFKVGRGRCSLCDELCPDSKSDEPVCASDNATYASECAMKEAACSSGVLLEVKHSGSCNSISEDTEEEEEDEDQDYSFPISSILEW

Q: How did the composite z-score turn out when `CN1C(=O)C2CC=C([C@H]3Oc4ccccc4S(=O)(=O)N4CCC[C@@H]34)CC2C1=O` (stereo partly specified) was run?
A: -0.375 and -0.417

Q: How did the composite z-score turn out when `C[C@@H](ON=C1[C@H]2CCn3c(=O)n(-c4ccccc4)c(=O)n3[C@H]2[C@H](O)[C@@H]2O[C@H]12)c1cn([C@H](CO)Cc2ccccc2)nn1` was run?
A: 0.523

Q: With `CCOC(=O)C[C@H]1[C@H](OC(=O)c2ccccc2-c2ccccc2)[C@@H](NC(=O)Cc2ccc(OC)cc2)c2cc(OCCCO)ccc2N1C(=O)c1ccc2ccccc2n1` as the molecule, how does the composite z-score read?
A: 0.392 and 0.546

Q: For `CCOC(=O)[C@H](CC(C)C)NC(=O)CCC1CC(OC(=O)NCc2cccc3ccccc23)CC2(CCCC(COC(=O)NCc3ccccc3)O2)O1` (stereo partly specified), which composite z-score is on record?
A: -0.126

Q: With `Cc1ccc(S(=O)(=O)N[C@@H]2COC(=O)CC=C[C@@H](C)[C@@H]3C=C[C@H](O)[C@@H](COC(=O)CC=C[C@H]2C)O3)cc1` as the molecule, how does the composite z-score read?
A: 1.34 and 0.443

Q: Which composite z-score does the source give for `CO[C@@H]1COC(=O)[C@H](Cc2ccccc2)NC(=O)CC=C[C@@H](C)[C@H](OC)COC(=O)[C@@H](C)NC(=O)CC=C[C@H]1C` here?
A: 1.32 and 1.18

Each molecule was assayed against Fibroblast growth factor 2 (Homo sapiens) (UniProt P09038) (assay: basic fibroblast growth factor binding to printed compounds – biochemical, small-molecule microarray, 635/667 nm fluorescence, primary screen (AID 1133)). Conditions: FGF2, fluorescence 635/667, higher = more signal.
Chain of Fibroblast growth factor 2 (Homo sapiens) (P09038 whole entry, looked up): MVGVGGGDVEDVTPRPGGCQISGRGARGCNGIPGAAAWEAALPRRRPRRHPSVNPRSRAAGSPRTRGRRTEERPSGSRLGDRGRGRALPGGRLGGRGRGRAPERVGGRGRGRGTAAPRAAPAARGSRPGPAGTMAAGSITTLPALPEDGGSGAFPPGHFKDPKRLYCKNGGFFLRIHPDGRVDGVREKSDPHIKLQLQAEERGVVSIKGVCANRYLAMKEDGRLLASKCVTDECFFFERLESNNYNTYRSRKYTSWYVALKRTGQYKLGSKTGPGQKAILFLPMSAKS

Q: Which composite z-score does the source give for `CC(C)=NOC[C@@H](O)COCc1ccco1` here?
A: 0.782

Q: `COC(=O)C1=C(C)N(Cc2ccccc2)C2=C(C(C)=O)C[C@@](O)(C(=O)OC)C(=O)N2[C@@H]1c1ccccc1` was tested. Which composite z-score did it give?
A: 1.55 and 0.0618

Q: Which composite z-score does the source give for `COC(=O)[C@@]1(Cc2ccc(OC)cc2)[C@H]2c3cc(C(=O)N(C)C)n(Cc4ccc(O)c(OC)c4)c3C[C@H]2CN1C(=O)c1ccccc1` here?
A: -0.913 and -0.134

Q: With `C=CC[C@H](O)c1ccc(OCCO)cc1` as the molecule, how does the composite z-score read?
A: -0.442 and 0.17

Q: With `CC(C)=NO[C@@H](C)c1cc(-c2c(C)cc(C)cc2C)no1` as the molecule, how does the composite z-score read?
A: 0.0248

Q: With `C[N+](C)(C)CCCCNC(=O)[C@H]1C[C@H]2C(=O)N[C@@H](CCCC[N+](C)(C)C)C(=O)N2[C@H]1c1ccc(O)cc1` as the molecule, how does the composite z-score read?
A: 2.01 and 1.99

Q: For `C[C@@]1([C@@H](NC(=O)Cc2ccccc2)c2ccc(-c3ccccc3)cc2)C[C@H]1C1CCCCC1`, which composite z-score is on record?
A: -0.131 and -0.0451 and -0.355

Q: How did the composite z-score turn out when `CCN1C(=O)[C@H]2[C@H]3[C@H](O)[C@H](O)CC(=NOC)[C@@H]3CC[C@H]2C1=O` was run?
A: -0.0102

Q: For `O=C1NC(=O)C2C1C=CC(C(O)c1ccc([N+](=O)[O-])cc1)N2Nc1ccc(Cl)cc1Cl` (stereo unspecified), which composite z-score is on record?
A: 0.202 and -0.279

Q: For `C=C[C@H](C)[C@@H](O)c1ccc(OCCO)cc1`, which composite z-score is on record?
A: 0.036 and -0.488

Q: For `CC(C)CON=C1C[C@@H](O)[C@@H](O)[C@@H]2[C@@H]3C(=O)N(c4cccc(Oc5ccccc5)c4)C(=O)[C@@H]3CC[C@H]12`, which composite z-score is on record?
A: 0.397

Q: Which composite z-score does the source give for `CO[C@H]1COC(=O)CC=C[C@@H](C)COC(=O)[C@H](CCSC)NC(=O)CC=C[C@@H]1C` here?
A: 1.97 and 1.78

Q: With `C=C[C@@H](OC)[C@H](O)c1ccc(OCCO)cc1` as the molecule, how does the composite z-score read?
A: -0.333 and -0.692

Q: Which composite z-score does the source give for `CCOC(=O)c1ccc(NC(=O)O[C@H]2[C@H](OC(=O)Nc3ccccc3)[C@@H](OC(=O)Nc3ccccc3)[C@@H](OC)O[C@@H]2CO)cc1` here?
A: 0.601 and 1.59

Q: `C=CCN(C(=O)C(c1cccs1)N(CCOCCO)C(=O)/C=C\C(=O)O)c1ccc(OC)cc1` (stereo unspecified) was tested. Which composite z-score did it give?
A: -0.993 and -1.6

Q: `C#CCN1C(/C=C/c2ccccc2)C(=O)OC[C@H]1c1ccccc1` (stereo partly specified) was tested. Which composite z-score did it give?
A: 0.441 and 1.07

Q: Which composite z-score does the source give for `CO[C@@H]1COC(=O)CC=C[C@H](C)COC(=O)[C@H](C)NC(=O)CC=C[C@H]1C` here?
A: 1.72

Q: How did the composite z-score turn out when `Cc1cc2c(nc1C)CCCN2CC(O)CN1CCCc2nc(-c3ccc(Br)cc3)ccc21` (stereo unspecified) was run?
A: 0.953 and 0.871

Q: Which composite z-score does the source give for `C=CCN(CCCCC)C(=O)C(c1cccs1)N(CCOCCO)C(=O)/C=C\C(=O)O` (stereo unspecified) here?
A: -1.77 and -1.79

Q: For `COc1ccc(-c2ccc3c(n2)CCCN3CC(O)CN2CCCc3nc(-c4ccc(Br)cc4)ccc32)cc1` (stereo unspecified), which composite z-score is on record?
A: 0.6 and 0.609

Q: Which composite z-score does the source give for `C=C[C@H](OC)[C@@H](O)c1ccc(OCCO)cc1` here?
A: -1.92 and -0.492

Q: Which composite z-score does the source give for `C=CCN(C(=O)C1N(CCCCCCO)C(=O)C2C(C(=O)O)C3C=CC21O3)c1ccc(OC)cc1` (stereo unspecified) here?
A: -2.95 and -1.96

Q: With `O=C1C[C@]2(c3ccc([N+](=O)[O-])cc3)C(=O)N(Cc3ccccc3)c3cc(CO)ccc3[C@H]2N1C1CCCCC1` as the molecule, how does the composite z-score read?
A: 0.368 and 1.02

Q: With `C=CCN(C(=O)C1N(c2c(Cl)cccc2CO)C(=O)C2C(C(=O)O)C3C=CC21O3)c1ccc(OC)cc1` (stereo unspecified) as the molecule, how does the composite z-score read?
A: -1.37 and -1.76

Q: For `C=CCN(C(=O)C1N(CCOCCO)C(=O)C2C(C(=O)O)C3C=CC21O3)C(C)(C)C` (stereo unspecified), which composite z-score is on record?
A: -1.27 and -2.81

Q: With `COC(=O)C1=C2N(Cc3ccccc3)C(C)=C(C(=O)OC)[C@@H](c3ccccc3)N2C(=O)[C@](O)(C(=O)OC)C1` as the molecule, how does the composite z-score read?
A: 1.71 and 0.858

Q: For `O=c1n(-c2ccccc2)c(=O)n2n1CC[C@@H]1C(=NOC[C@@H](O)COCc3ccco3)[C@H]3O[C@H]3[C@@H](O)[C@@H]12`, which composite z-score is on record?
A: 1.02 and 0.96

Q: With `CC(CO)N1C(=O)[C@@H]2C3C(=O)OCCC=C[C@H]3OC23C=CCN(c2ccc(Cl)cc2)C(=O)[C@@H]13` (stereo partly specified) as the molecule, how does the composite z-score read?
A: -1.73 and -0.68

Q: `CC(C)[Si]1(C(C)C)OCc2cc(CCCc3cc4c(c(CCc5ccccc5)n3)[Si](C(C)C)(C(C)C)OC4)nc(CCc3ccccc3)c21` was tested. Which composite z-score did it give?
A: -0.0119 and 0.483

Q: With `C=CCN(Cc1ccccc1)C(=O)C1N(CCOCCO)C(=O)C2C(C(=O)O)C3C=CC21O3` (stereo unspecified) as the molecule, how does the composite z-score read?
A: -2.01 and -1.98

Q: With `C[N+](C)(C)CCCCCCNC(=O)[C@H]1C[C@H]2C(=O)N[C@@H](CCCC[N+](C)(C)C)C(=O)N2[C@H]1c1cccc(OCCO)c1` as the molecule, how does the composite z-score read?
A: 1.82 and 1.66

Q: How did the composite z-score turn out when `CCCCCN1CC=CC23O[C@@H]4C=CCCOC(=O)C4[C@H]2C(=O)N(C(C)CO)[C@@H]3C1=O` (stereo partly specified) was run?
A: -0.387 and -1.17

Q: With `O=C1[C@H]2[C@H]3[C@H](O)[C@H](O)CC(=NOCc4ccccc4)[C@H]3CC[C@H]2C(=O)N1Cc1ccccc1` as the molecule, how does the composite z-score read?
A: 0.327

Q: Which composite z-score does the source give for `CO[C@H]1COC(=O)CC=C[C@H](C)[C@H](OC)COC(=O)[C@@H](C)COC(=O)CC=C[C@@H]1C` here?
A: 0.651 and 0.402

Q: With `CN1C(=O)C2CC=C([C@H]3Oc4ccccc4S(=O)(=O)N4CCC[C@@H]34)CC2C1=O` (stereo partly specified) as the molecule, how does the composite z-score read?
A: -0.19 and -0.132

Q: With `C[C@@H](ON=C1[C@H]2CCn3c(=O)n(-c4ccccc4)c(=O)n3[C@H]2[C@H](O)[C@@H]2O[C@H]12)c1cn([C@H](CO)Cc2ccccc2)nn1` as the molecule, how does the composite z-score read?
A: 0.185

Q: For `CCOC(=O)C[C@H]1[C@H](OC(=O)c2ccccc2-c2ccccc2)[C@@H](NC(=O)Cc2ccc(OC)cc2)c2cc(OCCCO)ccc2N1C(=O)c1ccc2ccccc2n1`, which composite z-score is on record?
A: 0.714 and 0.119

Q: `CCOC(=O)[C@H](CC(C)C)NC(=O)CCC1CC(OC(=O)NCc2cccc3ccccc23)CC2(CCCC(COC(=O)NCc3ccccc3)O2)O1` (stereo partly specified) was tested. Which composite z-score did it give?
A: -0.105

Q: How did the composite z-score turn out when `Cc1ccc(S(=O)(=O)N[C@@H]2COC(=O)CC=C[C@@H](C)[C@@H]3C=C[C@H](O)[C@@H](COC(=O)CC=C[C@H]2C)O3)cc1` was run?
A: 1.01 and 0.578

Q: Which composite z-score does the source give for `CO[C@@H]1COC(=O)[C@H](Cc2ccccc2)NC(=O)CC=C[C@@H](C)[C@H](OC)COC(=O)[C@@H](C)NC(=O)CC=C[C@H]1C` here?
A: 1.58 and 1.35
